Rows were chosen to be rich in hits. Some 3.4% of all compounds tested hit in one or more screens of this group.
TEAD-YAP block: TEAD-YAP interaction inhibition; HEK-TIYL cells, TEAD-Gal4/YAP UAS-luciferase luminescence; inhibition, % at 9.12 µM; 640,000 compounds, 1.4% hits; in the data active = inhibition above about 32%
FBW7 activator: human FBW7 E3 ligase activation, primary screen. AID 1259310. Q969H0. AlphaScreen FBW7–phospho-cyclin E peptide binding, activator screen. 650,000 compounds, 0.13% hits. normalized activity (activation), % at 26.1 µM; in the data active = normalized activity above about 1.9%;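 note: purified mutant Fbw7 with reduced substrate affinity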
Target sequence (Q969H0 whole entry, looked up): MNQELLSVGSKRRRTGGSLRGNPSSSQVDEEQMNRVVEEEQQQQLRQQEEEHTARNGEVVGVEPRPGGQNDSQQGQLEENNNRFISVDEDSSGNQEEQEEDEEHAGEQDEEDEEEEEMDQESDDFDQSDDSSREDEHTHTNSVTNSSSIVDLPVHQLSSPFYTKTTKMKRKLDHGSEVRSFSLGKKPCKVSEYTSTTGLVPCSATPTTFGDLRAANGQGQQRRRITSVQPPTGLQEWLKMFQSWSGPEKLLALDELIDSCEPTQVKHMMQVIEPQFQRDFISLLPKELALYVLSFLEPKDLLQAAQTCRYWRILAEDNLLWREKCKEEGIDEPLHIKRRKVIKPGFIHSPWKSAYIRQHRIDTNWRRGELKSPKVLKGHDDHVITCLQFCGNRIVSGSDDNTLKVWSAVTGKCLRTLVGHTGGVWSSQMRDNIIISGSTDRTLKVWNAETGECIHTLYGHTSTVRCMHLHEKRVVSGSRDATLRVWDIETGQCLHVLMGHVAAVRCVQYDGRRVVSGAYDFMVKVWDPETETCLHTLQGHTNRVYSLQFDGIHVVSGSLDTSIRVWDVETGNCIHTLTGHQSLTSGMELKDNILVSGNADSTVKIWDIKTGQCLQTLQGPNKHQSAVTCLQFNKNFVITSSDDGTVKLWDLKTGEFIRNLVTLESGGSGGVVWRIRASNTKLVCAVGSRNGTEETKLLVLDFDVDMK
GPR151 ag: human GPR151 activation; Q8TDV0; PathHunter beta-arrestin GPR151 cells, luminescence; activation, % at 11.2 µM; 650,000 compounds, 1% hits; AID 1508602; in the data active = activation above about 4.9%
MITF inh: blocks human microphthalmia-associated transcription factor. AlphaScreen MITF homodimerization, bead proximity signal. 650,000 compounds, 0.91% hits. O75030. inhibition, % at 2.6 µM. AID 1259374; in the data active = inhibition above about 50%
Each line names hits and unclear results; the compound was inactive in the other large screens.

Nc1cccc(Oc2ccc3c(c2)C(=O)N(c2cccc(N)c2)C3=O)c1	none
CC(C)CNC(=O)c1ccc2c(c1)CC(c1nc3ccc(-c4ccnc(N)n4)cc3[nH]1)CO2 (stereo unspecified)	FBW7 activator 2.3
CN1CCCC(Oc2ccnc(C(=O)Nc3ccc4[nH]ncc4c3)c2)C1 (stereo unspecified)	TEAD-YAP block 44.8
O=C(CC1NCCNC1=O)Nc1ccccc1 (stereo unspecified)	none
O=C(Nc1c2c(nn1-c1nc3ccccc3s1)CCC2)c1c(F)cccc1F	none
C=CCNCCCOc1ccc(C(C)C)c(C)c1	TEAD-YAP block 42
CC1=CC(C)(C)N(S(=O)(=O)c2ccc(Br)cc2)c2ccc(C)cc21	TEAD-YAP block 58
Cc1nn(C)c(C)c1-c1nc(NCCc2ccc(O)cc2)c2ncn(-c3ccsc3)c2n1	TEAD-YAP block 55.6
COc1cc(/C=C2\SC(N3CCOCC3)=NC2=O)ccc1O	TEAD-YAP block 54
O=C1CSC(c2cccc([N+](=O)[O-])c2)N1c1ccc(F)cc1Cl (stereo unspecified)	none
COc1ccc(OC)c(-n2c(=S)[nH]c3cc(C(=O)NCC4CCCO4)ccc3c2=O)c1 (stereo unspecified)	none
CCN(CC)C(=O)C1c2cc(OC)c(OC)cc2C(=O)N2CCc3ccccc3C12 (stereo unspecified)	none
COCCNc1c(-c2ccc(OC)c(O)c2)nc2cnccn12	none
Cn1ccc2cc(Nc3nccc(-c4cncc(N5CCOCC5)c4)n3)ccc21	TEAD-YAP block 81
Cc1ccc(CC(=O)NCc2ccc(F)cc2)cc1	TEAD-YAP block 39.2
CCOC(=O)c1c(NC(=O)CC)sc2c1CCC/C2=N/OC(C)=O	none
CC1(C)CC(=NNC(=O)c2n[nH]c3c2CCCC3)CC(C)(C)N1	TEAD-YAP block 39
O=C(CCc1ccccc1)c1ccc2c(c1)OCCCO2	none
OC[C@@H]1CCCN1c1ccnc2c(-c3ccc(F)c(Cl)c3)cnn12	TEAD-YAP block 83
Oc1ccc(-c2csc(Nc3ccccc3)n2)cc1O	MITF inh 66
COC(=O)c1ccccc1NC(=O)Cn1c(-c2nonc2N)nc2ccccc21	TEAD-YAP block 54
CCc1ccc2nc(N3CCC(C(=O)NC4CCCCC4)CC3)sc2c1	TEAD-YAP block 70.0
COc1cc(OC)nc(Sc2ccccc2/C=N/O)n1	TEAD-YAP block 57
O=C(CC1CCCCN1S(=O)(=O)c1ccc(F)cc1)NCCC1=CCCCC1 (stereo unspecified)	none
Cc1c(C(=O)OC(C)C)sc(NC(=O)c2cc(Cl)ccc2Cl)c1C#N	none
CCCCCCOc1ccc(C(=O)OCC(=O)c2ccccc2)cc1	none
CCOC(=O)C1=C(C)N=c2s/c(=C\c3ccccc3OCc3cccc4ccccc34)c(=O)n2C1c1ccc(SC)cc1 (stereo unspecified)	none
COCC(C)NC(=O)C1=CC(c2ccc(F)cc2)=NS(=O)(=O)N1C (stereo unspecified)	none
CCCCNC(=O)c1sc2ncn(CC(=O)N3CCCCC3C)c(=O)c2c1C (stereo unspecified)	none
CCOc1cc(C(=O)Nc2ccc(Cl)c(N3CCCS3(=O)=O)c2)cc(OCC)c1OCC	none
O=C(Nc1cc2ccccc2oc1=O)c1ccccc1	TEAD-YAP block 54
COc1ccccc1NC(c1cccnc1)c1ccc2cccnc2c1O (stereo unspecified)	MITF inh 76
Nc1cc(N)nc(SCC(=O)NCCOc2ccccc2)n1	FBW7 activator 2.2
Cc1ccc(C(=O)/C=C2\NC(=O)CS2)cc1	none
C#CCNC(=O)c1c(SCC)nc2sccn2c1=O	none
CCC(C)Nc1ncnc2ccccc12 (stereo unspecified)	TEAD-YAP block 39
CC(=O)NC(c1ccc(C(C)C)cc1)c1cc(Cl)c2cccnc2c1O (stereo unspecified)	TEAD-YAP block 38
CC(C)(C)C1CCc2c(sc(NC(=O)c3ccccc3)c2C(=O)O)C1 (stereo unspecified)	TEAD-YAP block 91
O=S(=O)(c1ccc(F)c(F)c1)N1CCCc2ccccc21	none
O=C(NCC1Cc2cc(Cl)cc(-c3ncccn3)c2O1)c1ccc(N2CCCC2)cc1 (stereo unspecified)	TEAD-YAP block 46
CCOc1ccc(NC(=O)c2ccc(F)c(S(=O)(=O)N(Cc3ccco3)CC3CCCO3)c2)cc1 (stereo unspecified)	TEAD-YAP block 46.2
CC(C)(C)NC(=O)CSc1nc(N)c(C#N)cc1C#N	none
O=C(Nc1ccccc1-n1ccnc1)c1ncoc1-c1ccccc1C(F)(F)F	none
Fc1ccc(Nc2nc3nonc3n3nnnc23)cc1	TEAD-YAP block 46
COc1ccc(S(=O)(=O)N(CC(=O)N2CCN(c3ccccc3)CC2)c2ccc(C)cc2)cc1OC	none
Cc1cccc(OCC(=O)Nc2cccc(NC(=O)c3ccco3)c2)c1C	none
FC(F)(F)c1cnc(Nc2ccccn2)cc1Nc1ccccn1	TEAD-YAP block 54
Cc1nn(C)c(C)c1-c1nc(NC2CCN(Cc3ccccc3)CC2)c2ncn(C(C)C)c2n1	TEAD-YAP block 72.0
COc1ccc(-c2cc(C(F)(F)F)n3nc(C(=O)N4CCC(C)CC4)cc3n2)cc1	none
Cc1ccc(OCc2cc(C(=O)N(C)CCC3CCOCC3)no2)cn1	TEAD-YAP block 39
COc1ccc(CN2C(=O)CN(C3CCCCCC3)C(=O)C2c2ccc(OC(C)C)c(OC)c2)cc1 (stereo unspecified)	none
CCC1CCC2(CC1)SCC(=O)N2c1ccccc1 (stereo unspecified)	none
COc1cc2c(cc1OC)CN(CCC(c1ccccc1)c1ccccc1)CC2	none
COc1ccc2cc3cc(C(=O)NCCc4ccc(OC)c(OC)c4)oc3nc2c1	TEAD-YAP block 45
O=C1CCCN1CCCNc1nc(Nc2ccccn2)nc2c1ncn2-c1ccsc1	TEAD-YAP block 53
COC(=O)c1cccc(-n2c(C)cc(/C=C(\C#N)C(=O)Nc3ccccc3)c2C)c1	TEAD-YAP block 38.6
Cc1ccccc1-c1nc2cc(NC(=S)NC(=O)c3cc4ccccc4o3)ccc2o1	none
CNC(=O)c1cc2cc(Br)ccc2oc1=O	none
O=C(NCc1ccccc1Cl)c1ccc2c(c1)[nH]c(=S)n1c3ccccc3nc21	none
O=C(NCCc1ccc(O)cc1)c1ccnc(N2CCN(c3ccccn3)CC2)c1	TEAD-YAP block 45
COC(=O)Cn1c(=NC(=O)CN2C(=O)c3ccccc3C2=O)sc2cc(C)ccc21	none
O=C(Nc1cccc2ccc(-n3ccnc3)nc12)c1ccsc1	none
Cc1ccc(C(=O)/C=C/Nc2ccccc2C(N)=O)cc1	TEAD-YAP block 56
Cn1c(SCc2ccccc2)nnc1C1CCCN1C(=O)C1CCCO1 (stereo unspecified)	none
COc1ccc(C(=O)Nn2c(SCC(=O)NCc3ccco3)nc3ccccc3c2=O)cc1	TEAD-YAP block 75
CSc1ccccc1NC(=O)c1ccc(N2CC3CC(C2)c2cccc(=O)n2C3)c(NC(=O)c2cc3ccccc3oc2=O)c1 (stereo unspecified)	none
CC(C)CCNC(=O)CSc1nc(Nc2ccc3c(c2)OCO3)c2ccccc2n1	none
O=C1CCCN1CCCNc1nc(Nc2cnccn2)nc2c1ncn2C1CCCCC1	TEAD-YAP block 35
CCOC(=O)c1cnc2c(OC)cccc2c1NC1CCCCCC1	TEAD-YAP block 66
COc1cccc(CNC(=O)c2cc3oc4ccccc4c3n2C)c1OC	TEAD-YAP block 36

Source: PubChem
